# D1 antagonist: Antagonist of Human D 1 Dopamine Receptor: qHTS | D(1A) dopamine receptor (Homo sapiens), P21728 | HEK293 TREx D1 cells, calcium flux, dopamine EC80; hits give low values | activity change, negative = inhibition, % at 10 µM | 360,000 compounds, 3.2% hits | AID 504652, 2011; in the data active means activity change below about -30%
# Target sequence (P21728 whole entry, looked up): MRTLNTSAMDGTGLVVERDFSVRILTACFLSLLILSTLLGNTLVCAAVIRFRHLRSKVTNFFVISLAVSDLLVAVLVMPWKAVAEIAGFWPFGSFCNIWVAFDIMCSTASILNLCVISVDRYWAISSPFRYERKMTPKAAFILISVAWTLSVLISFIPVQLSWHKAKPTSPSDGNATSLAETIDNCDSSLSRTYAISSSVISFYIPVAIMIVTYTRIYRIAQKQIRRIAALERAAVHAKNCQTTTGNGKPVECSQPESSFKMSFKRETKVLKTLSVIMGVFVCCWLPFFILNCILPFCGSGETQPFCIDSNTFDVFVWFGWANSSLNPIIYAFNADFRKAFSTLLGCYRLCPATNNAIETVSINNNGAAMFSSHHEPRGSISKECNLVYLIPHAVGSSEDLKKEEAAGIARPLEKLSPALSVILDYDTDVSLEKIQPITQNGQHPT
#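 Compound effects on dopamine-evoked calcium signalling were measured in tetracycline-induced HEK293 Trex D1 cells. Dopamine at EC80 followed a 180 s compound pre-read, and fluorescence was tracked kinetically for 180 s more.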
# DRD3 antagonist: qHTS of D3 Dopamine Receptor Antagonist: qHTS; D3R cells, DiscoveRx beta-arrestin luminescence, antagonist mode; hits give low values; max response, negative = inhibition, %; 360,000 compounds, 2.5% hits; D(3) dopamine receptor (Homo sapiens), P35462; in the data active means max response below about -50%; inconclusive means no clear call, values can overlap the other calls
#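 Cells expressing the human receptor were seeded at 1500 cells/well, incubated overnight at 37 degrees C in 5% CO2, then exposed to library compounds with dopamine controls for 90 minutes at 37 degrees C before luminescent detection.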
# D1 agonist: Allosteric Agonists of the Human D1 Dopamine Receptor: qHTS | D(1A) dopamine receptor (Homo sapiens), P21728 | HEK293 T-REx D1 cells, calcium flux, agonist mode | activation, % at 2 µM | 360,000 compounds, 1% hits; in the data active means activation above about 30%
#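 Agonism was scored from calcium flux recorded over 180 s (1 read/s) after pintool compound addition, following a 10-cycle baseline. Cells were inducible force-coupled HEK293 TREx D1, plated overnight at 30 C and loaded with no-wash calcium dye.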
# D3 ag: qHTS of D3 Dopamine Receptor Agonist: qHTS; D(3) dopamine receptor (Homo sapiens), P35462; D3R DiscoveRx beta-arrestin cells, luminescence, 90 min; max activation, %; 410,000 compounds, 0.58% hits; AID 652048, 2013; in the data active means max activation above about 30%
#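 Agonist mode: compounds and dopamine controls were applied to plated cells for 90 min at 37 degrees C after an overnight attachment at 1500 cells/well. Luminescent read-out followed 30 - 60 minutes at room temperature with DiscoveRx detection reagent.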
# D1 PAM: Potentiators of Human D1 Dopamine Receptor: qHTS. HEK293 TREx D1 cells, calcium flux, dopamine EC20 potentiation. potentiation, % at 10 µM. 360,000 compounds, 0.036% hits. AID 504651, 2011; in the data active means potentiation above about 30%
# A number is an active result; . = inactive; ? = inconclusive; / = no result given. Shown are actives, neighbours in structure and some others; about 6% of the full set was active somewhere.
SMILES,D1 antagonist,DRD3 antagonist,D1 agonist,D3 ag,D1 PAM
Cc1ccc(N(CC(=O)N2CCOCC2)S(=O)(=O)c2ccccc2)cc1,.,.,.,.,.
O=[N+]([O-])c1ccc(NN=Cc2cccc([N+](=O)[O-])c2)cc1,/,?,/,.,/
Cc1cccc(NS(=O)(=O)c2cccc(C(=O)NCC(C)(C)N3CCOCC3)c2)c1,.,-81,.,.,.
CCc1ccc(OCC(=O)N(Cc2ccc(OC)cc2)C2CCS(=O)(=O)C2)cc1 (centres undefined),.,/,.,.,.
CCCCCCCCn1c(=O)c(C(=O)OC)c(N)c2ccccc21,.,.,.,38.5,.
O=C(Nc1nc(-c2cccs2)cs1)C1=COCCO1,-82,?,.,.,.
COc1ccc(CNc2ncnc3c2[nH]c2ccccc23)cc1,-41.6,.,32.6,.,.
O=C(NCc1ccccc1F)c1cccc(NC(=O)N2CCSc3ncccc32)c1,.,/,.,.,.
Cc1cccnc1CCNCc1c(C(=O)N2C[C@@H](C)O[C@@H](C)C2)nc2ccc(Cl)cn12,.,-63,.,.,.
CCN(CC)CCCNC(=O)c1cc2c(-c3cccc(OC)c3)nn(C)c2s1,.,-82,.,.,.
Cc1nc2ccc(S(=O)(=O)CCC(=O)Nc3ccc(C(C)C)cc3)cc2s1,-56.8,/,.,.,.
CC(C)Oc1ccc(C(=O)CCN2CCCCC2)cc1,.,-78,.,.,.
COc1ccc(C(NC(=O)C2CCN(Cc3ccc(Oc4ccccc4)cc3)CC2)c2ccccn2)cc1 (centres undefined),/,-55.4,/,.,/
OCCNc1ncnc2c1cnn2Cc1ccccc1,.,.,.,.,.
O=[N+]([O-])c1ccc(N2CCN(CC3CCCCC3)CC2)cc1,.,-58,.,.,.
CC1=C(c2ccc(C)c(C)c2)S(=O)(=O)N=C1N1CCC(C(=O)NCc2ccc(C)o2)CC1,.,/,.,.,.
Cc1ccc(NC(=O)c2cc(S(=O)(=O)N3CCc4ccccc43)cn2C)cc1,.,.,.,.,.
Cc1cccc(-n2c3nc(=O)n(C)c(=O)c-3cc3c(C)nn(-c4ccccc4)c32)c1C,.,/,.,.,.
CCN(CC)C(=O)CC(c1cc(OC)c(OC)c(OC)c1)c1c(OC)cc(OC)c2ccc(=O)oc12 (centres undefined),.,.,.,.,.
O=C(Nc1cc(Cl)ccc1Cl)c1cc(S(=O)(=O)NCCc2ccccc2)ccc1F,.,/,.,.,.
COc1cc2c(cc1OC)C(c1ccccc1)N(C(=O)C(C)(C)C)CC2 (centres undefined),.,.,.,.,.
COc1cc(CC(=O)O)c([N+](=O)[O-])cc1OC,.,.,.,.,.
COc1ccccc1C(=O)NNC(=O)c1ccccc1Br,.,.,.,.,.
COc1ccc(OCc2cc(C(=O)N3CCC(c4ccccc4)CC3)no2)c(Cl)c1,.,.,35,.,.
CCOc1ccccc1CN1CCN(S(=O)(=O)CC)CC1,.,-51,.,.,.
SMILES,D1 antagonist,DRD3 antagonist,D1 agonist,D3 ag,D1 PAM
O=C(N/N=C/c1ccc(Br)s1)c1c[nH]c2ccccc12,.,-54.7,.,.,.
CC(C)(C)CC(C)(C)c1cc(Cc2cc(C(C)(C)CC(C)(C)C)cc(-n3nc4ccccc4n3)c2O)c(O)c(-n2nc3ccccc3n2)c1,/,/,/,.,/
Nc1c(-c2ccc(Cl)cc2)nnn1-c1ccccc1,-50,.,.,.,.
COc1ccc2[nH]c(=O)c(CN(Cc3ccco3)Cc3nnnn3Cc3ccccc3)cc2c1,.,.,.,.,.
C=CCn1c(-c2cccs2)nc2ccccc21,-52,.,.,.,.
COc1ccc(N(C)S(=O)(=O)c2ccc3c(c2)n(C)c(=O)c(=O)n3C)cc1,.,/,.,.,.
O=[N+]([O-])c1ccc(N2CCOCC2)cc1O,.,.,.,.,.
